GPT2 inhibitor = blocks human glutamate pyruvate transaminase 2 | Q8TD30 | Potency, µM (doses to about 57.7 µM), most hits filed as inhibitors | Recombinant GPT2, coupled pyruvate oxidase/HRP Amplex Red fluorescence | AID 1671188 | hit rate 0.25% among 100,000; note: nearly all actives have a fitted effect of over 60% in size
Target sequence (Q8TD30 whole entry, looked up): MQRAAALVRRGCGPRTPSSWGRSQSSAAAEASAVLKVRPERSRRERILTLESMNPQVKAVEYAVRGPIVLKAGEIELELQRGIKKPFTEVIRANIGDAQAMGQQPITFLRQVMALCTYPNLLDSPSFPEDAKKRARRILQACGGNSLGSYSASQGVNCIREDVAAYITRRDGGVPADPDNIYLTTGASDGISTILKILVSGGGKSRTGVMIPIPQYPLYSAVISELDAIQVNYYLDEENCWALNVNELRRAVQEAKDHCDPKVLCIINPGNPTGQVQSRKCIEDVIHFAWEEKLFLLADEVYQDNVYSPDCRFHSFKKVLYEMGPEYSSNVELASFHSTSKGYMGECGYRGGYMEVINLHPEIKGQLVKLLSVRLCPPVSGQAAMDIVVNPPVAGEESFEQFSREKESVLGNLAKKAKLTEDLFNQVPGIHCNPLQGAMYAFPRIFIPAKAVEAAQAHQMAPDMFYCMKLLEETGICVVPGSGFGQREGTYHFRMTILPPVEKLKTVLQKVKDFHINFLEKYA
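Fluorescence of coupled pyruvate oxidase/HRP/Amplex Red system (50uM Amplex, 30 min, dark) reports pyruvate formed by GPT2. Enzyme reaction: 10ng/uL GPT2, 2mM L-alanine, 250uM a-KG, 30 min room temperature, pH 7.5; 50uM AOA control.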
HEK cytotox = HEK 293 cell cytotoxicity; HEK 293 viability, ATP luminescence (CellTiter-Glo), 48-72 h; Potency, µM (series often up to 115 µM), most hits filed as inhibitors; hit rate 6.6% among 94,000; note: nearly all actives have a fitted effect of over 60% in size
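Cytotoxicity was scored by loss of ATP-coupled luminescence (CellTiter-Glo) in HEK 293 cells. Compound treatment ran 48 or 72 hr at 37 degree Celsius, 5% CO2, 95% humidity.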
hNpr1 antagonist = human Npr1 receptor antagonism; P16066; HEK293 hNpr1 GloSensor cGMP, ANP-stimulated luminescence; Potency, µM (highest dose often 46.3 µM), hits mostly inhibitors; hit rate 1.6% among 76,000; calls by dose curve; note: nearly all actives have a fitted effect of over 60% in size
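Compound pre-incubated 30 min at room temperature on GloSensor-loaded HEK293 cells stably carrying hNpr1 and the pGS-40F cGMP biosensor. Stimulation uses hNppA at 0.1 nM final; luminescence is taken at baseline and 20 min post-agonist.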
FLuc inh = inhibitors of firefly (Photinus pyralis) luciferase. P08659. purified P. pyralis luciferase, luminescence, biochemical. Potency, µM (doses to about 115 µM), actives largely listed as inhibitors. hit rate 2.5% among 76,000. AID 1347043; note: nearly all actives have a fitted effect of over 65% in size
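Purified 10nM P. pyralis luciferase with 10uM D-luciferin and 10uM ATP in 50mM Tris acetate pH 7.5, 10mM Mg acetate, 0.01% Tween-20, 0.05% BSA. qHTS titration; luminescence read by CCD imager.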
3T3 cytotox = kills NIH 3T3 cells; NIH 3T3 viability, CellTiter-Glo ATP luminescence, 48-72 h; Potency, µM (series often up to 96.7 µM), hits mostly inhibitors; hit rate 4.3% among 94,000; AID 1345082; note: nearly all actives have a fitted effect of over 55% in size
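Viability of NIH 3T3 cells after 48 or 72 hr compound treatment at 37 °C was assessed by CellTiter-Glo, with luminescence imaged following a 10 min room-temperature step.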
Hits are given with their value; – = inactive; ? = inconclusive; · = no result given; [ ] = remark or other dose. Compounds with a hit are over-represented: about 10% of the library has one in this group of screens. Unless noted, calls come from the whole dose curve; as a rule, active = well fitted curve in the direction sought with a large enough effect; inconclusive = small, poorly fitted or top-dose-only effect, or another doubt; inactive = no such curve, though single readings can be large; an effect the other way counts as inactive or inconclusive.

SMILES | GPT2 inhibitor | HEK cytotox | hNpr1 antagonist | FLuc inh | 3T3 cytotox
O=C(Nc1ccccc1)C1CC(=O)N(c2n[nH]c3cc(Br)ccc23)C1 (centres undefined) | – | – | – | – | –
COCCN1C(=O)c2ccccc2C(C(=O)Nc2nc3ccccc3s2)C12CCCCC2 (centres undefined) | – | ? | – | ? | 45µM
Cc1cc(C)cc(-c2ccc(CN3CCCC3C(=O)NCc3cccnc3)cc2)c1 (centres undefined) | – | 50µM | · | · | ?
Cc1nnc(-c2cc(-c3ccsc3)ccn2)n1-c1ccccc1 | – | ? | – | – | ?
O[C@@H]1[C@@H](Cn2cc(-c3cccnc3)nn2)C[C@@H](NCc2ccc(F)cc2)[C@@H]1O | – | – | – | – | –
Cc1ccc(CC(=O)NC2CCN(c3cc(-c4ccccc4)[nH]n3)C2)cc1 (centres undefined) | ? | ? | – | – | ?
CC(C)c1ccccc1OCC(=O)c1ccc2c(c1)N(CC(=O)N1CCCC1)C(=O)CO2 | – | 40µM | – | – | –
O=C1N(Cc2ccc(F)cc2)C[C@H]2CN(Cc3cnc4ccccc4c3)CCN12 | – | ? | ? | – | 70.8µM
Cc1noc2c(NC3CCC(O)CC3)cc(-c3cccs3)nc12 (centres undefined) | – | ? | – | – | 28µM
CCc1ccc(NC(=O)c2ccc3c(c2)N(C)C2CCCCCN2C3=O)cc1 (centres undefined) | – | ? | – | ? | –
CC(C)(C)OC(=O)N1CC(Nc2cccc(Oc3ccccc3)c2)C1 | – | ? | · | · | ?
COc1ccc(Cl)cc1-c1ccc2c(c1)C(=O)N1CCN(C(=O)C3CCCC3)C[C@H]1C(=O)N2 | – | ? | – | – | ?
COc1ccc(-c2cc(C[C@H]3CNCC[C@H]3CC(=O)N3CCN(c4ccccc4OC)CC3)no2)cc1 | – | ? | – | – | 14µM
Cc1nn(-c2ccccc2)c2c1C(C(C)C)N(C1CN(C(=O)Cc3ccccc3)C1)C2=O (centres undefined) | · | 50µM | · | · | ?
Cc1cc(C)c(CNC(=O)c2nc(-c3cccc(CO)c3)cc3c2ccn3C(C)C)c(=O)[nH]1 | – | ? | – | – | ?
O=C(c1ccccc1)N1CCn2c(nn(-c3ccc(F)cc3)c2=O)C1 | – | 100µM | – | – | –
CN(Cc1cccnc1)C(=O)CCC[C@H]1NC[C@@H]2C[C@H]1CN(Cc1ccccc1)C2 | – | – | – | – | –
COc1ccccc1-c1ccc(CN2CCCCC2C(=O)NCc2ccc(F)cc2F)cc1 (centres undefined) | · | 20µM | · | · | ?
COC(=O)[C@@H]1Cc2c([nH]c3ccccc23)[C@H]2C[C@@H](NCc3ccccc3)C[C@@H](c3ccccc3F)N21 | – | 25µM | – | – | 25µM
CCC(=O)N1Cc2ccccc2CC2(CCN(CC3CCNCC3)CC2)C1 | – | – | · | · | –
Cn1c2c(c3cc(F)ccc31)CN(C(=O)Nc1ccc(Cl)cc1)CC2 | ? | ? | – | 25.1µM | 28.2µM
Cc1ccc(-c2noc([C@@H]3Cc4nc[nH]c4CN3C(=O)Nc3ccc(Cl)cc3)n2)cc1 | ? | ? | ? | 40µM | ?
COc1ccc(CN2CCc3nc(C(=O)NCc4cccc(F)c4)oc3CC2)cc1OC | – | ? | – | – | ?
C1=C(c2nc(-c3cncnc3)cc3c2ccn3Cc2cccnc2)CCOC1 | – | – | – | – | ?
COc1cccc(-c2cn3c(n2)N(C(=O)c2cccs2)CCC3)c1 | – | ? | – | 35µM | –
SMILES | GPT2 inhibitor | HEK cytotox | hNpr1 antagonist | FLuc inh | 3T3 cytotox
O=C(c1ccc(F)cc1)C1CCN(CCn2c(=O)[nH]c3ccccc3c2=O)CC1 | – | · | · | · | ·
OCc1ccc(CN2Cc3[nH]cnc3C[C@H]2c2nc(-c3ccc4ccccc4c3)no2)o1 | – | 79µM | – | ? | 79µM
c1ccc(-c2cc3c(cn2)CN(Cc2ccc4[nH]ccc4c2)CCN3)cc1 | – | 50µM | – | 56µM | 25µM
O=c1c2cccnc2n(-c2cccc([N+](=O)[O-])c2)c(=O)n1Cc1ccncc1 | – | · | · | · | ·
Cc1ccc(-c2c(C(=O)NCc3ccccn3)nc3sccn23)cc1 | – | 79µM | · | · | ?
COc1ccc(C(=O)Nc2nc3c(s2)C[C@@H]2[C@](C)(CO)[C@H](O)CC[C@@]2(C)[C@@H]3CC(=O)N2CCC(C)CC2)cc1 | – | ? | – | – | 18µM
O=c1c2nc(Nc3cccc(F)c3)ccc2ncn1Cc1ccccc1 | – | 79µM | – | ? | ?
CNC(=O)[C@@H]1C[C@H](Oc2ccccc2)CN1C(=O)CCc1c[nH]c2ccccc12 | – | – | – | – | –
COc1ccc(-c2noc([C@@H]3C[C@@H](O)CN3Cc3ccc(C)cc3)n2)cc1 | – | ? | – | ? | –
Cc1noc(-c2ccn3c(CNC(=O)c4ccc(F)c(Cl)c4)nnc3c2)n1 | – | – | – | – | –
O=C(Cc1c[nH]c2ncc(-c3ccccc3)cc12)Nc1ccc(N2CCOCC2)cc1 | – | 63µM | – | – | 25µM
COc1ccccc1-c1cc(C(=O)NCc2cccc(Cl)c2)nn2cnnc12 | – | ? | · | · | ?
Cc1sc2ccn(CC(C)C)c(=O)c2c1C(=O)N1CCCCC1 | – | 28.2µM | – | – | –
CC(=O)N1CC2(Cc3ccccc31)CN(C(=O)Nc1ccc(Cl)cc1)C2 | – | – | – | – | –
COc1ccccc1-c1ccc(C(=O)N2CCC(NC(=O)Nc3ccccc3)CC2)cc1 | – | 40µM | · | · | ?
COc1ccccc1CNC(=O)c1cc(-c2ccccc2F)nc2c1cnn2C | · | ? | · | · | 25.1µM
O=C(NC1CC1)c1nc2sccn2c1-c1ccccc1 | – | – | · | · | –
COC[C@@H]1[C@H](NC(=O)COc2ccc(-n3cnnn3)cc2)[C@@H]2CCO[C@H]12 | – | – | – | – | –
O=C(O)CCn1ncc2cc(OCC3CCN(C(=O)c4cc(F)ccc4Cl)CC3)ccc21 | – | – | · | – | 32µM
COc1ccc(Nc2ccnc(N3CCCC(C(=O)N4CCCCC4)C3)n2)cc1 (centres undefined) | – | ? | · | · | ?
CC(=O)c1ccc(NC(=O)O[C@@H]2CO[C@H]3[C@@H]2OC[C@@H]3NC(=O)C2CC2)cc1 | – | – | – | – | –
COc1ccccc1-c1ccc(CN2CCC(NC(=O)Cc3ccccc3)C2)cc1 (centres undefined) | · | 40µM | · | · | 35µM
COCCN1C(=O)Cc2ccccc2C1C(=O)NCc1ccccc1 (centres undefined) | ? | – | – | – | –
CSc1ccc(-c2cccc(C(=O)NCCN[S+](=O)([O-])c3cccc(C(F)(F)F)c3)c2)cc1 | – | ? | · | · | ?
CCOc1ccc2c(n1)CCN(C(=O)C1CC1)C2 | – | – | – | – | –
COc1ccc(C(=O)NC2CCN(Cc3ccc(-c4cc(F)ccc4OC)cc3)C2)cc1 (centres undefined) | · | 22µM | · | · | 18µM

Assay outcomes (PubChem)
